Measured values taken from PubChem BioAssay.
Inconclusive results are not listed. The source made the active and inactive calls.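 How the source made its calls, unless noted: active means normalized viability below 100% at a tested concentration; inactive means the rest.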

Key:
[1] = growth inhibition of DIPG glioma cells, dose response, cell-based, SU-DIPG-XVII, MIPE5.0, CellTiter-Glo, qHTS (AID 1347060; cut-off not given, nearly all actives have AC50 up to about 26 µM;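 on AC50: cells exposed to compound for 48 hours before viability readout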); settings: SU-DIPG-XVII viability, CellTiter-Glo ATP luminescence
[2] = growth inhibition of DIPG glioma cells, dose response, cell-based, SU-DIPG-IV, MIPE4.0, CellTiter-Glo, qHTS (AID 1347063; cut-off not given, nearly all actives have AC50 up to about 30 µM;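 further: compound exposure lasted 48 hours before the viability readout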); settings: SU-DIPG-IV viability, CellTiter-Glo ATP luminescence
[3] = growth inhibition of DIPG glioma cells, dose response, cell-based, SU-DIPG-XIII, MIPE5.0, CellTiter-Glo, qHTS (AID 1347064; cut-off not given, nearly all actives have AC50 up to about 23 µM;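 on AC50: cells exposed to compound for 48 hours before the viability read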); settings: SU-DIPG-XIII viability, CellTiter-Glo ATP luminescence
[4] = viability loss in pontine glioma line – cell-based, SU-DIPG-XXV, MIPE5.0, CellTiter-Glo, qHTS, dose response (AID 1347065; cut-off not given, nearly all actives have AC50 up to about 26 µM;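 further: cells exposed to compound for 48 hours before ATP readout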); settings: CellTiter-Glo ATP luminescence
[5] = SU-DIPG-VI glioma cell viability, MIPE4.0 library, CellTiter-Glo luminescence, qHTS (AID 1347066; cut-off not given, nearly all actives have AC50 up to about 30 µM;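 further: cells exposed to compound for 48 hours before readout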); settings: CellTiter-Glo ATP luminescence
[6] = JHH-DIPG-1 glioma cell viability, MIPE5.0 library, CellTiter-Glo luminescence, qHTS (AID 1347067; cut-off not given, nearly all actives have AC50 up to about 26 µM;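 further: cells exposed to compound for 48 hours before readout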); settings: JHH-DIPG-1 glioma viability, CellTiter-Glo ATP luminescence
[7] = SU-DIPG-XXV glioma cell viability, MIPE5.0 library, qHTS (AID 1347068; cut-off not given, nearly all actives have IC50 up to about 30 µM;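 on IC50: cells exposed to compound for 48 hours before viability readout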)
[8] = growth inhibition of DIPG glioma cells, dose response, cell-based, JHH-DIPG-1, MIPE4.0, CellTiter-Glo, qHTS (AID 1347062; cut-off not given, nearly all actives have AC50 up to about 27 µM); settings: JHH-DIPG-1 viability, CellTiter-Glo ATP luminescence
[9] = modifiers of HSF1 nuclear foci, imaging, Selleck Cancer Library (AID 1347162; in the data active means plate-normalised HSF1 focus index below about 0.46); settings: human cells, at 10 µM; SSMD: measured here: HSF1 foci SSMD mean; cell count: measured here: cell number; plate-normalised HSF1 focus index: stronger effect = lower value
[10] = sensitizers of A549 cells to miR-34 induction, primary screen, imaging, A549 dox-inducible miR-34, nuclei and caspase counts (AID 1347080;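 active means compounds whose cell count with miR-34 switched on is under 0.7 times the count with it off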); settings: A549 miR-34 inducible, Hoechst nuclei count, 48 h
[11] = survival rescue of mitochondrial mutant cells in low glucose, primary screen, MELAS cybrids, Rieske KO mouse fibroblasts, CellTiter-Glo (AID 1508586;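 active means mean z-score across replicates of 1.96 or higher in either the MELAS or the Rieske mutant cell line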;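 further: z relative to plate mean and SD of compound and empty wells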)
[12] = ovarian cancer cell viability with rucaparib, profiling panel, oncology-focused library, rucaparib conditional (AID 1508598); settings: patient-derived ovarian cancer cells, CellTiter-Glo viability, 144 h, stronger effect = lower value

COc1cc(C(C)C)c(Oc2cnc(NC(CO)CO)nc2N)cc1I
inactive: outcome [1] | outcome [3] | outcome [4] | outcome [5] | outcome [6] | outcome [7]
active: AC50 [2] 14.8 µM

COc1c(OCCCN2CCOCC2)ccc2c3n(c(=NC(=O)c4cnc(N)nc4)nc12)CCN3
active: AC50 [1] 0.27 µM | AC50 [2] 0.102 µM | AC50 [3] 0.27 µM | AC50 [4] 0.0959 µM | AC50 [5] 0.0457 µM | AC50 [6] 0.191 µM | IC50 [7] 0.382 µM

COc1cc(C)c(Sc2cnc(NC(=O)c3ccc(CNC(C)C(C)C)cc3)s2)cc1C(=O)N1CCN(C(C)=O)CC1 (centres undefined)
active: AC50 [1] 14.8 µM | AC50 [2] 18.7 µM | AC50 [3] 8.33 µM | AC50 [4] 10.5 µM | AC50 [5] 14.8 µM | AC50 [6] 16.6 µM | IC50 [7] 14.8 µM

CC(=O)O/N=C1/C(c2c(O)[nH]c3cc(Br)ccc23)=Nc2ccccc21
active: AC50 [1] 8.33 µM | AC50 [2] 1.48 µM | AC50 [3] 20.9 µM | AC50 [4] 7.42 µM | AC50 [6] 29.5 µM | IC50 [7] 9.34 µM

NCc1c[nH]c(=S)n1[C@H]1CCc2c(F)cc(F)cc2C1
active: AC50 [2] 9.35 µM
inactive: outcome [1] | outcome [3] | outcome [4] | outcome [6] | outcome [7]

COc1ccccc1[C@H](c1cccc2ccccc12)[C@@](C)(C#N)C(=O)N1CCC(c2cccc(C(F)(F)F)c2)CC1
inactive: outcome [1] | outcome [3] | outcome [4] | outcome [5] | outcome [6] | outcome [7]
active: AC50 [2] 3.32 µM

CC(N[C@H]1CCCC[C@@H]1NC(=O)c1ccc(Cl)cc1)c1cccc2ccccc12 (some centres undefined)
active: AC50 [1] 8.33 µM | AC50 [2] 0.148 µM | AC50 [3] 7.42 µM | AC50 [4] 8.33 µM | AC50 [6] 9.34 µM | IC50 [7] 16.6 µM

C#CCN(C)CC1=Cc2ccccc2Oc2ccccc21
6620: cell count [9]
inactive: outcome [1] | outcome [8] | outcome [4] | outcome [6] | outcome [7] | plate-normalised HSF1 focus index [9] 1.15
2.55: SSMD [9]

CC1(C)CNc2cc(NC(=O)c3cccnc3NCc3ccncc3)ccc21
active: AC50 [1] 20.9 µM | AC50 [4] 16.6 µM | viability ([12]; at 1.25 µM, OCI-P5x cells, without rucaparib) 98.9% | viability ([12]; at 5 µM, OCI-P5x cells, without rucaparib) 94.6%
7630: cell count ([10]; measured here: total cells without miR-34 induction)
0.896: z-score ([11]; Rieske KO mouse fibroblast survival, CellTiter-Glo 72 h)
7450: cell count [9]
inactive: outcome [8] | outcome [7] | fold change ([10]; stronger effect = lower value, cell number ratio, induced over uninduced) 0.978 | plate-normalised HSF1 focus index [9] 1.16 | z-score ([11]; MELAS cybrid survival, CellTiter-Glo 48 h, stronger effect = higher value) -0.604 | viability ([12]; at 0.000305 µM, OCI-C5x cells, with rucaparib 10 µM, 100% = cells with rucaparib alone) 121% | viability ([12]; at 0.000305 µM, OCI-C5x cells, without rucaparib) 126% | viability ([12]; at 0.000305 µM, OCI-P5x cells, with rucaparib 20 µM, 100% = cells with rucaparib alone) 128% | viability ([12]; at 0.000305 µM, OCI-P5x cells, without rucaparib) 103% | viability ([12]; at 0.00122 µM, OCI-C5x cells, with rucaparib 10 µM, 100% = cells with rucaparib alone) 114% | viability ([12]; at 0.00122 µM, OCI-C5x cells, without rucaparib) 128% | viability ([12]; at 0.00122 µM, OCI-P5x cells, with rucaparib 20 µM, 100% = cells with rucaparib alone) 134% | viability ([12]; at 0.00122 µM, OCI-P5x cells, without rucaparib) 102% | viability ([12]; at 0.00488 µM, OCI-C5x cells, with rucaparib 10 µM, 100% = cells with rucaparib alone) 112% | viability ([12]; at 0.00488 µM, OCI-C5x cells, without rucaparib) 122% | viability ([12]; at 0.00488 µM, OCI-P5x cells, with rucaparib 20 µM, 100% = cells with rucaparib alone) 135% | viability ([12]; at 0.00488 µM, OCI-P5x cells, without rucaparib) 104% | viability ([12]; at 0.0195 µM, OCI-C5x cells, with rucaparib 10 µM, 100% = cells with rucaparib alone) 121% | viability ([12]; at 0.0195 µM, OCI-C5x cells, without rucaparib) 128% | viability ([12]; at 0.0195 µM, OCI-P5x cells, with rucaparib 20 µM, 100% = cells with rucaparib alone) 140% | viability ([12]; at 0.0195 µM, OCI-P5x cells, without rucaparib) 105% | viability ([12]; at 0.0781 µM, OCI-C5x cells, with rucaparib 10 µM, 100% = cells with rucaparib alone) 119% | viability ([12]; at 0.0781 µM, OCI-C5x cells, without rucaparib) 141% | viability ([12]; at 0.0781 µM, OCI-P5x cells, with rucaparib 20 µM, 100% = cells with rucaparib alone) 138% | viability ([12]; at 0.0781 µM, OCI-P5x cells, without rucaparib) 108% | viability ([12]; at 0.313 µM, OCI-C5x cells, with rucaparib 10 µM, 100% = cells with rucaparib alone) 122% | viability ([12]; at 0.313 µM, OCI-C5x cells, without rucaparib) 126% | viability ([12]; at 0.313 µM, OCI-P5x cells, with rucaparib 20 µM, 100% = cells with rucaparib alone) 142% | viability ([12]; at 0.313 µM, OCI-P5x cells, without rucaparib) 107% | viability ([12]; at 1.25 µM, OCI-C5x cells, with rucaparib 10 µM, 100% = cells with rucaparib alone) 135% | viability ([12]; at 1.25 µM, OCI-C5x cells, without rucaparib) 146% | viability ([12]; at 1.25 µM, OCI-P5x cells, with rucaparib 20 µM, 100% = cells with rucaparib alone) 145% | viability ([12]; at 5 µM, OCI-C5x cells, with rucaparib 10 µM, 100% = cells with rucaparib alone) 137% | viability ([12]; at 5 µM, OCI-C5x cells, without rucaparib) 148% | viability ([12]; at 5 µM, OCI-P5x cells, with rucaparib 20 µM, 100% = cells with rucaparib alone) 131%
2.51: SSMD [9]
0.926: fold change ([10]; measured here: relative caspase fold change +Dox/-Dox)
7470: cell count ([10]; measured here: total cells with miR-34 induction, stronger effect = lower value)
